The results in this text go back to PubChem BioAssay AID686978 (National Center for Advancing Translational Sciences (NCATS), 2013).

Hit rate of the full screen: of about 420,000 compounds, about 64,000 (15%) were called active. Not shown: some 27% with an inconclusive outcome. Calls follow the shape of the dose curve; as a rule, active = well fitted inhibition curve with a large enough effect; inconclusive = small, poorly fitted or top-dose-only effect; inactive = flat fitted curve, though single readings scatter. Only a sample is shown. Where a call stands in place of a potency, no number is given.
Potency is read from the fitted curve at half-maximal effect.

The test is described as follows: qHTS for Inhibitors of human tyrosyl-DNA phosphodiesterase 1 (TDP1): qHTS in cells in absence of CPT. Also: nearly all actives have a fitted effect of over 55% in size. The settings on record: DT40 Tdp1-/- hTDP1 cells, no CPT, ATP luminescence, 48 h; activity change, negative = growth inhibition: at 46.2 µM (top of the series). The method, boiled down: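 A cellular qHTS used chicken DT40 cells lacking endogenous Tdp1 but carrying stably transfected human TDP1. Compounds were applied without camptothecin, and cell growth kinetics were judged by ATP-dependent luminescence after ≥48 hr.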
In the case of `c1ccc(Nc2nc(N3CCOCC3)c3ccccc3n2)cc1`, the Potency was 16.4 µM (active). For `O=C(C(=O)N1CCOc2ccc(CN3CCN(Cc4ccccn4)CC3)cc2C1)c1ccccc1` the value was “inactive”; for `CCOC(=O)C1(Cc2ccc(Cl)cc2)CCN(C(=O)C2=NNC(=O)CC2)CC1`, “inactive”; for `COc1ccccc1NC(=O)C1=C(C)Nc2ncnn2C1c1ccc(C)o1` (stereo not drawn), “inactive”. For the compound `COc1ccc(NC(=S)Nc2ccccc2Cl)cn1`, the Potency result was “inactive”.

Take `Cc1cc(C(F)(F)F)n2ncc(-c3ccccc3)c2n1`: the Potency entry is “inactive”. `Cn1c(=O)c2cc(S(=O)(=O)NCCC(=O)Nc3ccc(F)cc3F)ccc2n(C)c1=O`: the Potency entry is “inactive”. For `O=C(O)C1CCCCC1C(=O)Nc1ccc(Cl)cc1` (stereo not drawn) the value was “inactive”.

Take `CN(C)CCCN(C(=O)COc1ccccc1)c1nc2c(Cl)cccc2s1`: the Potency result is “inactive”. As to `COCCNC(=O)C1CCN(C(=O)C2CC(=O)N(c3ccc(C)cc3)C2)CC1` (stereo not drawn), the Potency result was “inactive”.

In the case of `CCc1ccc(NC(=O)N2CCc3ccccc3C2)cc1`, the Potency result is “inactive”. As for `O=C(O)CCCn1c(=O)c2cccn2c2ccc(F)cc21`, the Potency was 7.31 µM (active). The result for `O=C(Nc1ccccc1F)C1C2C=CC3(O2)C1C(=O)N(c1cccnc1)C3C(=O)NC1CCCCC1` (stereo not drawn) reads “inactive”; that for `C/C(=N\NS(=O)(=O)c1ccc(Br)cc1)c1cccs1`, “inactive”; that for `Cc1nc2ccc(S(=O)(=O)NC(C(=O)NCc3ccccc3Cl)C(C)C)cc2s1` (stereo not drawn), “inactive”. With `S=C(NCc1ccco1)NCc1ccccc1Cl`, the Potency result was “inactive”. As to `Cn1nnnc1SCCNCc1ccc(Cl)c(Cl)c1`, the Potency result was “inactive”. For `CCC(C)C(NC(=O)C1CCC(=O)N1C(=O)OCc1ccccc1)C(=O)NC(C(=O)N1CCCC1C(N)=O)C(C)CC` (stereo not drawn) the value was “inactive”; for `O=C(NCc1ccc(F)cc1)C(c1ccccc1)N(C(=O)c1csnn1)C1CC1` (stereo not drawn), “inactive”; for `O=C(Nc1ccccc1Cl)N1CCN(c2ccc3nncn3n2)CC1`, “inactive”. The result for `Cc1ccc2[nH]c3c(=O)n(CC(=O)NCCc4ccc(Cl)cc4)ncc3c2c1` reads “inactive”; that for `CN(C(=O)c1cccc(NC(=O)Cc2ccc(NC(=O)C3CCCN(C(=O)C4CCCC4)C3)cc2)c1)C1CCC1` (stereo not drawn), 20.6 µM (active). The result for `CCc1nccn1S(=O)(=O)c1cccc([N+](=O)[O-])c1` reads “inactive”; that for `N#CNC1=NCN(CCc2ccccc2)CN1`, “inactive”; that for `CCSc1nc(C)nc2c1oc1ccccc12`, “inactive”.

For the compound `CN(C)C(=O)c1cccc(-c2cnc3c(NC=O)cc(-c4ccc(F)cc4)cn23)c1`, the Potency was 6.51 µM (active).

With `O=C(NCc1ccccc1Cl)NC(=O)c1csc([N+](=O)[O-])c1`, the Potency entry is “inactive”. With `CCN(CC)CCNC(=O)c1ccc(NC(=O)c2cc(-c3ccncc3)nc3ccccc23)cc1`, the Potency is 23.1 µM (active). For the compound `CN(C)CCOc1cccc(Br)c1`, the Potency entry was “inactive”. For `O=C(NCCCCO)C(F)(F)C(F)(F)C(F)(F)C(=O)NCCCCO` the value was “inactive”. `COc1ccc(CNC(=O)c2ccc(Br)s2)cc1OC`: the Potency entry was “inactive”. For the compound `O=C(Nc1ccc2c(c1)OCCO2)c1ccoc1`, the Potency entry was “inactive”. For `COC(=O)CCNC(=O)c1ccc2[nH]c(C)c(C)c2c1` the value was “inactive”; for `CCCn1c(N)c(C(=O)CSc2nnc(Cc3cccs3)n2C2CC2)c(=O)[nH]c1=O`, “inactive”; for `COc1ccc(CNC(=O)c2cc(C(=O)C3CC3)c[nH]2)cc1`, “inactive”. The result for `COc1ccc(CNC(=O)C2CCN(C(=O)c3ccccc3)CC2)cc1` reads “inactive”; that for `O=C(/C=C/c1ccc(Cl)cc1Cl)c1cccnc1`, 14.6 µM (active); that for `Cc1ccc(C(=O)NCC(=O)OCC(=O)Nc2cccc(S(=O)(=O)N3CCCC3)c2)cc1C`, “inactive”. For `COc1cccc(-c2nc(CS(=O)(=O)CC(=O)N3CCN(c4cc(C)ccc4C)CC3)c(C)o2)c1` the value was 3.66 µM (active); for `CCC(C)NC(=O)Cn1nc(C(F)(F)F)c2c1CCC2` (stereo not drawn), “inactive”.

For `Cc1ccn(C(CC(=O)c2ccc(Br)cc2)C(=O)O)n1` (stereo not drawn), the Potency result is “inactive”. Regarding `CCC1(CC)NC(=O)N(Cc2nc3ccccc3s2)C1=O`, the Potency entry is “inactive”.

`CCOC(=O)c1c(/N=C/C2C(=O)CC(C)(C)CC2=O)sc(C)c1C`: the Potency result is “inactive”. The result for `CCCOc1ccc(/C(O)=C2/C(=O)C(=O)N(CCN(C)C)C2c2ccc(OC)c(OC)c2)cc1` (stereo not drawn) reads “inactive”; that for `CCc1ccnc(NC(=O)Nc2ccc(OCc3ccccc3)cc2)c1`, “inactive”; that for `CC(C)(CNC(=O)CNC(=O)C1CCCCC1)N1CCOCC1`, “inactive”. With `CCOc1ccc(S(=O)(=O)N2CCN(C(=S)NCC3CCCO3)CC2)cc1` (stereo not drawn), the Potency result was “inactive”.

In the case of `CCn1c(-c2ccncc2)n[nH]c1=S`, the Potency result was “inactive”.

In the case of `COc1ccc(-c2cc(C(=O)N(C)Cc3ccc(OC)c(OC)c3OC)c3ccccc3n2)cc1OC`, the Potency is 18.4 µM (active). For `Cc1nnsc1C(=O)N/N=C/c1ccccc1Cl` the value was “inactive”; for `C/C(=N\NC(=O)C(N)=O)c1ccc2c(c1)OCCO2`, “inactive”. For `Cc1cc(C)n(-c2ccc(C(=O)O)cc2[N+](=O)[O-])n1`, the Potency result is “inactive”. For `CC(C)CCN1CCN(C/C=C/c2ccco2)CC1CCO` (stereo not drawn) the value was “inactive”. The result for `CC(=O)Nc1cccc([N+](=O)[O-])c1` reads “inactive”; that for `COc1ccc(NS(=O)(=O)c2ccc(NC(=O)c3ccc(N(C)S(C)(=O)=O)cc3)cc2)cc1`, 8.2 µM (active).

For the compound `CCCCCCC1(C)NC(c2ccc3c(c2)OCO3)=CC(c2ccccc2O)N1` (stereo not drawn), the Potency is 15.8 µM (active).

Take `O=C(Nc1ccccc1Cl)/C(Cl)=C(\Cl)S(=O)c1ccccc1` (stereo not drawn): the Potency was 0.206 µM (active). For `COc1ccc(C)cc1S(=O)(=O)Nc1cc2c3c(c1)CCC(=O)N3CCC2` the value was “inactive”; for `COc1ccc(OC)c2sc(N3CCN(C(=O)C4COc5ccccc5O4)CC3)nc12` (stereo not drawn), 16.4 µM (active). The result for `C=C(C)C1CC=C(CO)CC1` (stereo not drawn) reads “inactive”; that for `O=C(CC(NS(=O)(=O)c1ccc(Cl)cc1)c1ccco1)NC1CCCC1` (stereo not drawn), “inactive”. The result for `CC(=O)N1CCN(Cc2cc(=O)oc3cc(C)ccc23)CC1` reads “inactive”. Turning to `Cc1ccc(S(=O)(=O)c2nc(NCCCn3ccnc3)sc2Cl)cc1`, the Potency is 20.6 µM (active). For `Cc1nc2sccn2c(=O)c1S(=O)(=O)NCCc1ccccc1` the value was “inactive”; for `O=C(NCc1ccccn1)Nc1ccc(Cl)cc1`, “inactive”; for `CSc1ncnc2c1ncn2CC(=O)C1CCC2C3CCC4=CC(=O)CCC4(C)C3CCC12C` (stereo not drawn), 5.8 µM (active). `O=C(Nc1cccnc1)c1ccc2c(c1)OCO2`: the Potency entry is “inactive”.

Consider `COc1ccc(NC(=O)N2CCCC(C(=O)Nc3ccccc3OC)C2)cc1` (stereo not drawn), for which the Potency entry is “inactive”. The result for `CCn1nc(C(=O)OCC(=O)N2c3ccccc3CC2C)c2ccccc2c1=O` (stereo not drawn) reads “inactive”; that for `CCOc1cc(/C=N/NC(=O)c2c(C)nc3ccc(Cl)cn23)ccc1O`, 8.2 µM (active).

In the case of `CCCCCCCCCCCC(=O)O[C@H](CC(=O)O)C[N+](C)(C)C`, the Potency result was “inactive”.

Turning to `CN(Cc1ccccc1)c1ncnc2onc(-c3ccc(F)cc3)c12`, the Potency was 18.4 µM (active).

Turning to `CCCC(=O)Nc1c(O)c2ccccc2[nH]c1=O`, the Potency result is “inactive”. The result for `CCCNC(=O)NC(=O)COC(=O)CC(NC(N)=O)c1ccc(Cl)cc1` (stereo not drawn) reads “inactive”; that for `CCOc1cc(-c2cc(-c3ccc(NC(C)=O)cc3)nc(N)c2C#N)ccc1O`, 20.6 µM (active). On to `CCc1nc2ccc(C(=O)N3CCN(c4cc(Cl)ccc4C)CC3)cc2nc1CC`, for which the Potency was 18.4 µM (active). The result for `CCOC(=O)c1sc(NC(=O)/C=C/c2ccc(C(C)C)cc2)c(C(=O)OCC)c1C` reads “inactive”; that for `CCOC(=O)c1c(C)[nH]c(C(=O)NCCN2CCOCC2)c1C`, “inactive”. The result for `CCc1ccc2nc3sc(C(=O)Nc4nnc(CC)s4)c(N)c3cc2c1` reads 18.4 µM (active); that for `Cc1ccn(-c2cccc(-n3ccc(C)n3)n2)n1`, “inactive”; that for `CNC(=O)C[C@H]1C(=O)N(c2ccc(OC)cc2)C[C@@H]1Cc1ccccc1`, “inactive”. For `CN(Cc1ccco1)c1ncncc1-c1ccoc1` the value was “inactive”.

In the case of `CCn1c(SCC(=O)Nc2cccc(F)c2)nnc1-c1cc2cc(Br)ccc2o1`, the Potency entry is “inactive”. Regarding `Cc1nnc(SCC(=O)Nc2ncc3c(n2)CC(C)(C)CC3=O)s1`, the Potency result is “inactive”. The result for `O=C1[C@H]2[C@@H](c3ccc(C(F)(F)F)cc3)N[C@]3(CCCN(Cc4ccc(Br)cc4)C3=O)[C@H]2C(=O)N1Cc1ccccc1` reads 23.1 µM (active); that for `CC1(C(=O)OCC(=O)Nc2ncc(Cl)cc2Cl)CC1(Cl)Cl` (stereo not drawn), “inactive”. Regarding `CC1CCCN(Cc2nc3c(c(=O)n(C)c(=O)n3C)n2CC(=O)c2ccccc2)C1` (stereo not drawn), the Potency is 16.4 µM (active). The result for `Cc1ccccc1OCc1nc2c3cnn(-c4ccccc4F)c3ncn2n1` reads “inactive”; that for `CN(C)C1CN(Cc2cn(Cc3ccccc3)nn2)S(=O)(=O)C1` (stereo not drawn), “inactive”; that for `CCOc1cc(C2C(C(=O)OC)=CN(C3CCCC3)C=C2C(=O)OC)cc(Br)c1O`, “inactive”.

For `CCOc1ccc(S(=O)(=O)NCc2ccc3c(c2)OCO3)cc1C`, the Potency entry is “inactive”. For `CC(C)c1ccc(NC(=O)CCN2C(=O)c3ccc([N+](=O)[O-])cc3C2=O)cc1` the value was “inactive”; for `CCc1cccc(C)c1N(C(=O)Cn1c(CO)nc2ccccc21)C(C)COC` (stereo not drawn), “inactive”. Turning to `COc1ccc(CCn2ccc(O)c(Cc3ccc(Cl)cc3Cl)c2=O)cc1OC`, the Potency entry is “inactive”.

`CCOc1cccc(C(=O)Nc2nnc(S(=O)(=O)N(C)c3ccc(C)cc3)s2)c1`: the Potency is 23.1 µM (active). For `O=C(Nc1ccc(CN2CCOCC2)cc1)c1cc(Cl)ccc1Cl` the value was “inactive”; for `CCOCc1nnc(NC(=O)CCC2CCCCC2)s1`, “inactive”. Turning to `COc1cccc(N(CC(=O)NC2CCCC2)C(=O)CCCC(=O)Nc2ccccn2)c1`, the Potency entry is “inactive”.
